Screening results: PubChem BioAssay, National Center for Advancing Translational Sciences (NCATS)
VP16 counter: counter-screen for ROR gamma inhibitors: Gal4-VP16 reporter | Drosophila S2 Gal4-VP16 UAS-luciferase, luminescence, 20 h | Potency, µM (titrated, usually from 53.6 µM), inactives show at the top dose activity, negative = inhibition, most hits filed as inhibitors | 3.5% of 310,000 active | AID 2546;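 note: Gal4-VP16 expression switched on by copper sulfate through the metallothionein promoter; nearly all actives have a fitted effect of over 50% in size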
RORgamma inh: blocks mouse ROR gamma transcriptional activity. Drosophila S2 Gal4-RORgamma UAS-luciferase reporter, 20 h. Potency, µM (doses to about 53.6 µM), inactives show top-dose activity change, negative = inhibition, most hits filed as inhibitors. 5.4% of 310,000 active. AID 2551; note: nearly all actives have a fitted effect of over 60% in size
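Drosophila S2 cells stably expressing Gal4-DBD/mouse RORγ fusion under metallothionein promoter plus UAS-luciferase; compound 1 h, then 700 uM CuSO4 induction for 20 h at ambient temperature; inhibition read as reduced luminescence.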
ELG1 repair inh: blocks ELG1-dependent DNA repair in HEK293T cells; HEK293T ELG1-luciferase reporter, luminescence, 16 h; DNA damage induced by 5-fluorouridine; Potency, µM (top dose mostly 46.1 µM), for the others: at the highest dose activity change, negative = inhibition, most hits filed as inhibitors; 2.3% of 330,000 active; note: nearly all actives have a fitted effect of over 55% in size
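DMSO vehicle served as the neutral condition. Each well held 2,000 cells given 5-fluorouridine plus compound; after 16 hr at 37 °C/5% CO2, ONE-Glo was added and luciferase measured 30 min later.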
TDP1 cell noCPT: qHTS for Inhibitors of human tyrosyl-DNA phosphodiesterase 1 (TDP1): qHTS in cells in absence of CPT | DT40 Tdp1-/- hTDP1 cells, no CPT, ATP luminescence, 48 h | Potency, µM (series often up to 46.2 µM), without a hit: at the highest dose activity change, negative = growth inhibition, actives largely listed as inhibitors | 15% of 420,000 active; note: nearly all actives have a fitted effect of over 55% in size
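Stably hTDP1-transfected Tdp1-null chicken DT40 cells were treated with library compounds minus camptothecin and grown for at least 48 hr at 37 °C, after which cellular ATP was quantified by luminescence.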
DT40 TDP1 CPT: DT40-hTDP1 cell growth loss with CPT; chicken DT40 Tdp1-/-;hTDP1 cells + 20 nM CPT, ATP luminescence, 48 h; Potency, µM (top dose mostly 46.2 µM), for the others: at the highest dose activity change, negative = growth inhibition, usual class: inhibitors; 12% of 420,000 active; AID 686979; note: nearly all actives have a fitted effect of over 55% in size
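Cell growth measured by CellTiter-Glo luminescence after a minimum 48 h, 37 C compound exposure with 20 nM CPT in Tdp1-knockout DT40 cells stably expressing hTDP1, seeded 400/well; qHTS titration format.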
ALOX12 inh: blocks human arachidonate 12S-lipoxygenase | Potency, µM (doses to about 108 µM), without a hit: at the highest dose activity change, negative = inhibition, most hits filed as inhibitors | 1.1% of 580,000 active | purified 12hLO, xylenol orange hydroperoxide absorbance
Target sequence (P18054 whole entry, looked up): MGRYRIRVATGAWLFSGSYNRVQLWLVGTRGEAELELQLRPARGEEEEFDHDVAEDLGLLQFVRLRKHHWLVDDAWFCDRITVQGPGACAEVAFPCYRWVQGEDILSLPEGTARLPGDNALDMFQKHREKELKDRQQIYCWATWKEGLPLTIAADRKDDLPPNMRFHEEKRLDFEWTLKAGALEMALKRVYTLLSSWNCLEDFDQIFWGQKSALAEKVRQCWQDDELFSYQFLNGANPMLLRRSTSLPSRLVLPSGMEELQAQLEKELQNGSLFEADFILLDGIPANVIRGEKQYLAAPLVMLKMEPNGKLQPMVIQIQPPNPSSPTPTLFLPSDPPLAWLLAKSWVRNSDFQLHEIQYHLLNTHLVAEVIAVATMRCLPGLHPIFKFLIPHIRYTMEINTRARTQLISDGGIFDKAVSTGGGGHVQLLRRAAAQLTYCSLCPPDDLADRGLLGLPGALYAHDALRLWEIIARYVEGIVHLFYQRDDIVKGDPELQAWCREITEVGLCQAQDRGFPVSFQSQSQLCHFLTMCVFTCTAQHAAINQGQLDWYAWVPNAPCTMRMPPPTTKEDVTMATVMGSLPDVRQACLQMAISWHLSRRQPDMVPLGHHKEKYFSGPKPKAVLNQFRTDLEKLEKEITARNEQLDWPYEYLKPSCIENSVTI
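Purified human 12hLO at 150 nM in 25 mM Hepes, 0.01% Triton X-100, pH 7.0, preincubated 15 min at room temperature with compound. Reaction started with 40 uM arachidonic acid, 30 min at room temperature. Hydroperoxide measured by Fe-xylenol orange, 573/405 nm absorbance ratio.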
Active calls of the source: *; u = inconclusive; x = no result shown; [ ] = dose if it differs, or a comment. Shown are actives, neighbours in structure and some others; about 15% of the full set was active somewhere. Calls come from the whole dose curve; as a rule, active = well fitted curve in the direction sought with a large enough effect; inconclusive = small, poorly fitted or top-dose-only effect, or another doubt; inactive = no such curve, though single readings can be large; an effect the other way counts as inactive or inconclusive. % is set by controls: 0 for no effect and ±100 for the full control effect; potency is the fitted concentration of half-maximal effect.

SMILES | VP16 counter | RORgamma inh | ELG1 repair inh | TDP1 cell noCPT | DT40 TDP1 CPT | ALOX12 inh
CC1(C(=O)Nc2ccc3c(c2)OCO3)Cc2c(-c3cccc(C(N)=O)c3)ccnc2O1 (configuration not stated) | x | x | x | 4.1µM* | 2.9µM* | -5%
COc1ccc(C(C(=O)NCC2CCCO2)N(Cc2cccs2)C(=O)c2snc(C(N)=O)c2N)cc1 (configuration not stated) | 20% | 15% | u | 10µM* | 16µM* | -4%
CCCN1CCN(CCCNC(=O)c2ccc3c(c2)sc2nc(-c4ccc(OCC)cc4)cn23)CC1 | x | x | x | 2.9µM* | 1.8µM* | 1%
CNC(=O)[C@@H]1C[C@H](n2cc(CNC(=O)c3ccccc3OC)nn2)CN1 | x | x | x | x | x | 0%
Cc1ccc(-c2cc(C(=O)N3CCN(C)CC3)c3ccccc3n2)s1 | x | x | x | x | x | -18%
COC(=O)c1ccccc1NC(=S)NC(=O)COc1ccc(C(C)C)cc1 | u | 11µM* | -2% | -12% | 1% | u
O=C(Cc1ccccc1)N1CCCC2(CC(c3ccccc3)=NO2)C1 (configuration not stated) | x | x | x | x | x | -1%[6.33 µM]
O=C(Nc1ccccc1Sc1ccccc1)c1cnn2c1NC(=C1CC1)C=C2C(F)F | x | x | x | u | 16µM* | x
OCCN1CCN(CCC=C2c3ccccc3Sc3ccc(Cl)cc32)CC1 | u | 1%[2.98 µM] | x | x | x | x
O=C(c1ccccn1)N1CCC2(CC1)NC(=O)N(Cc1cccc(Cl)c1)C2=O | x | x | x | x | x | 37%
Cc1ccc(C(=O)N(CCN2CCCCC2)CC2CCCN(C3CCCC3)C2)s1 (configuration not stated) | x | x | u | 21µM* | u | 61%
FC(F)(F)c1cnc2c(c1)Nc1ccccc1S2 | 4% | 40% | u | 21µM* | u | 0%
CC1Cc2ccccc2N1CC(=O)NC(=O)NC1CCCCC1 (configuration not stated) | 7% | 19% | 3% | -17% | 18µM* | u
C=C1/C(=C\C=C2/CCC[C@]3(C)C([C@H](C)CCCC(C)(C)O)CC[C@@H]23)C[C@@H](O)C[C@@H]1O (some centres not stated) | x | x | x | -21%[4.12 µM] | u | -1%[12.5 µM]
C[C@@H]1CNCCN1S(=O)(=O)c1cccc2cnccc12 | 25µM* | u | x | 30µM* | u | u
CCOc1cc(CNCCSc2nnnn2C)cc(Cl)c1OCc1ccc(Cl)cc1 | x | x | x | 13µM* | 13µM* | u
COc1ccccc1/C=C/C(=O)N[C@@H]1C[C@H]2CC[C@@H]1C2 | x | x | x | x | x | -8%
COc1ccc2cc(C(=O)C3CCCN(Cc4ccccn4)C3)ccc2c1 (configuration not stated) | u | 3.2µM* | -13% | 18µM* | u | 0%
COc1ccc(NC(=O)C2(C)CCCCC(=O)N2)cc1 (configuration not stated) | x | x | x | x | x | 1%
CC1(C)[C@H](Cc2cc(COC(=O)c3cccs3)on2)C[C@@H]1NC(=O)c1cccs1 | x | x | x | x | x | -45%[176 µM]
Cc1ccc(NC(=S)NC(=O)c2ccc(Br)o2)c(C)c1 | u | 2.2µM* | u | u | u | 6%
N/C(Cn1cncn1)=N\NC(=O)c1ccc(Cl)cc1Cl | u | u | -5% | -17% | -5% | 42%
COC1CCOC2(CCN(C(=O)c3ccc4ccccc4n3)CC2)C1 (configuration not stated) | x | x | x | x | x | 40%
Cc1cccc(NS(=O)(=O)c2ccc(C(=O)NCC3(N4CCCCC4)CCCCC3)cc2)c1C | x | x | 16% | 15µM* | 21µM* | u
Cc1oc(-c2ccccc2F)nc1CSCC(=O)NC1CC1 | -2% | -14% | -1% | -24% | u | -5%
SMILES | VP16 counter | RORgamma inh | ELG1 repair inh | TDP1 cell noCPT | DT40 TDP1 CPT | ALOX12 inh
C(=C\c1nc(-c2ccncc2)no1)/c1ccccc1 | -7% | 1% | 5% | 16µM* | -7% | 5%
COc1ccc(C)c2sc(=NC(=O)c3ccc(C(C)=O)cc3)n(C)c12 | 10% | -23% | u | u | 15µM* | -1%
Cc1ccc(C)c(N2CCN(C(=O)C(C)n3nc(C)c4sc5ccccc5c4c3=O)CC2)c1 (configuration not stated) | x | x | x | -15% | -8% | -8%
COc1ccc(C(=O)N2CCC3(CC2)NC(=O)N(c2cccc(F)c2)N3)cc1F | x | x | x | x | x | 2µM*
CC(C)(C)c1ccc(S(=O)(=O)/N=C2\C=C(NS(=O)(=O)c3ccccc3)C(=O)c3ccccc32)cc1 | -5% | 2% | u | 21µM* | 21µM* | 25µM*
CCC(=O)N1CCc2cc(-c3csc(NC(=O)c4ccco4)n3)ccc21 | 6% | 14% | u | 13µM* | u | -11%
COc1ccc(Cn2c(C3CCN(C(=O)c4ccc(F)c(Cl)c4)CC3)n[nH]c2=O)cc1 | x | x | x | x | x | -18%
Cc1ccc(CN(C(=O)Nc2cccc(Cl)c2)c2ccccn2)cc1 | x | x | x | 16µM* | u | -25%
Cc1cc(N(C)/N=C/c2ccccc2O)nc(-c2ccccc2O)n1 | -1% | 5% | -17% | 4.1µM* | 5.8µM* | 1%
Cc1c(Cl)cccc1-n1nc(C)c2c(C)cc(=O)n(CC(=O)NCc3ccccc3)c21 | x | x | x | -31% | -21% | -1%
COc1ccc(-c2c(C(=O)O)sc3c2NC(=O)CC32C(=O)N(C)c3ccc(C(C)C)cc32)cc1 (configuration not stated) | x | x | x | x | x | 32%
O=C(C[C@@H]1C/C=C\C[C@H](NC(=O)OCC2c3ccccc3-c3ccccc32)C(=O)OC[C@@H]2CCCN2C1=O)N[C@H](CO)Cc1ccccc1 | x | x | 4% | 10µM* | 7.3µM* | -7%
COc1ccc(CN(C)Cc2c(O)ccc3cc(Br)ccc23)cc1OC | u | -9% | 14% | u | -28% | 28µM*
CC(C)(CNC(=O)CCCNC(=O)C1CC1)c1ccccc1 | x | x | x | x | x | -25%
O=C(NCC1Cn2cccc2C(=O)N1Cc1ccccc1)c1ccc2ncccc2c1 (configuration not stated) | x | x | x | x | x | 16%
COc1ccc(CCNCc2c(OC)ccc3ccccc23)cc1OC | 0% | 2% | 1% | u | 16µM* | u
Cc1ccc(N(CC(=O)N2CCN(c3ccccc3F)CC2)S(=O)(=O)c2c(C)noc2C)cc1 | 2% | -1% | 5% | u | 21µM* | -3%
